# According to PubChem BioAssay (NCI):
# About 83,000 compounds went through this panel and 20% of them were active in at least one assay; those are over-represented in the sample as a whole.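 Growth was measured after 48 h exposure to one concentration of compound in 96-well plates. Values under 10 count as active.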 Active and inactive are the calls of the source.
# Test system: MDA-MB-468 breast
# Assay: NCI-60 one-dose screen, 48 h (100 = growth as untreated, 0 = no growth, -100 = all killed)
# Conditions: 10 µM unless noted
row,SMILES,growth
1,CC(=O)O[C@H]1C[C@@H]2C(C)(C)C(=O)CC[C@@]2(C)c2ccc(C(C)C)cc21,105% (inactive)
2,C=C(C)[C@@H]1CC[C@]2(C(=O)OCCOCCOCC[P+](c3ccccc3)(c3ccccc3)c3ccccc3)CC[C@]3(C)[C@H](CC[C@@H]4[C@@]5(C)CC[C@H](OC(C)=O)C(C)(C)[C@@H]5CC[C@]43C)[C@@H]12,-76.5% (active)
3,O=c1[nH]c(=O)[nH]c(=S)[nH]1,95.8% (inactive)
4,C#Cc1cccc(NC(=O)C2CCCCN2C(=O)CCl)c1 (stereo not given),-60.1% [8.25 µM] (active)
5,O=C(Nc1ccc(N=Nc2ccccc2)cc1)c1cccc2ccccc12,41.9% (inactive)
6,CN1CCN(c2ccc(Nc3nc(NCCNC(=O)c4ccccc4)c4sccc4n3)cc2)CC1,45.3% (inactive)
7,S=C1SCN(Cc2cccs2)CN1Cc1cccs1,40.4% (inactive)
8,COC(=O)N/N=C/c1c[n+]([O-])c2ccccc2[n+]1[O-],110% (inactive)
9,COc1cc(/C=C/C(=O)Nc2ccc3c(c2)/C(=C\c2cccn2C)C(=O)N3)cc(OC)c1OC,47.4% (inactive)
10,CCN(CC)CCCCCCNc1cccc2cc(Br)cnc12,77% (inactive)
11,O=C(c1cccc(N2CCOCC2)n1)c1c[nH]c2ccccc12,89.5% (inactive)
12,CCCCCCC(C(=O)OCC)(C(=O)OCC)C1CCCCCC1,112% (inactive)
13,CC[C@@H]1C(=O)N(C)c2cnc(Nc3ccc(C(=O)NC4CCN(C)CC4)cc3OC)nc2N1C1CCCC1,-33.3% (active)
14,NC(=O)Nc1ccc2ncnc(Nc3ccc(Cl)cc3)c2c1,-7.15% (active)
15,Nc1c(C(=O)Nc2ccncc2)sc2nc3c(cc12)CCCCC3,54.2% (inactive)
16,Cc1ccc(-n2nc3c(c(C#N)c2=O)CC(c2ccccc2[N+](=O)[O-])C([N+](=O)[O-])=C3O)cc1 (stereo not given),94% (inactive)
17,NC(=O)c1c(NC(=O)c2ccc(C3CCCCC3)cc2)sc2c1CCC(=O)C2,-10.3% (active)
18,O=C1/C(=C\c2ccco2)SC(=S)N1CCc1ccc(O)cc1,54.9% (inactive)
19,C[C@]1(CO)C[C@@H](O)C[C@]2(C)[C@@H]1CC[C@@]13C[C@@H]4[C@@H](C[C@H]12)[C@]4(C)C3,113% (inactive)
20,CC(C)=CCC[C@](C)(O)C1CC[C@]2(C)[C@@H]1CC[C@@H]1[C@@]3(C)CC/C(=N\OCCC#N)C(C)(C)[C@@H]3CC[C@]12C (stereo not given in full),83.2% (inactive)

row,SMILES,growth
1,COc1ccc(-n2c(/C=C3\C(=O)Nc4ccccc43)ccc2CO)cc1,96.4% (inactive)
2,Nc1nsc(C(=O)c2ccc(O)cc2)n1,105% (inactive)
3,O=C(N/N=C/c1ccccc1O)c1ccncc1,61% (inactive)
4,COc1ccc(C(c2cc(OC)c(OC)c(OC)c2)N2CCCCC2)cc1 (stereo not given),9.32% (active)
5,COc1cccc(OC)c1C(=O)N[C@@H]1C(=O)N2[C@@H]1SC(C)(C)[C@@H]2C(=O)O,114% (inactive)
6,Cc1ccc(S(=O)(=O)c2nc(-c3ccccc3)oc2S(C)=O)cc1 (stereo not given),-59% (active)
7,CCSc1nc2c([nH]1)c(=O)n(C)c(=S)n2C,109% (inactive)
8,CCCN(CCC)CCC(O)c1cc2c(c3ccccc13)CCCC2 (stereo not given),72.2% (inactive)
9,O=C1c2cc(Cl)ccc2-c2c(O)cc(Cl)cc21,48.6% (inactive)
10,COc1cc(C(=O)c2c(N)ncn2-c2ccccc2)cc(OC)c1OC,76% (inactive)
11,CC(=O)CSc1ncnc2nc[nH]c12,40.6% (inactive)
12,O=c1[nH]c2cc(Cl)c(Cl)cc2n2cc3ncccc3c12,0.904% (active)
13,COC(=O)c1ccc2cc(OC)c(OC)cc2c1,98.6% (inactive)
14,Cc1ccccc1NC(=O)N/C(N)=N/c1nc2ccccc2s1,1.56% (active)
15,COc1ccc2[nH]c(=O)c(/C=C/C(=O)c3ccccc3OC)cc2c1,16.7% (inactive)
16,COc1cccc(-c2nc3sccn3c2-c2ccnc(NCCNS(=O)(=O)c3cccc(Cl)c3)c2)c1,42.4% (inactive)
17,CCc1ccc(Cc2cnc(NC(=O)c3cc(C)oc3C)s2)cc1,9.5% (active)
18,O=c1c2c(=NCCN3CCCC3)cc3c(=O)n(CCCN4CCOCC4)c(=O)c4c(-c5ccc(CN6CCCC6)cc5)cc(c(O)n1CCCN1CCOCC1)c2c4-3,-58.1% (active)
19,O=C(Nc1ccncc1)C(=O)c1cn(S(=O)(=O)c2ccccc2F)c2ccccc12,16.4% (inactive)
20,CC1(C)CN(CCNc2nccc(-c3c(-c4cccc(O)c4)nc4sccn34)n2)S(=O)(=O)N1,81% (inactive)
